PfM18AAP inh-1: PfM18AAP inhibitors, malaria aminopeptidase, primary screen, biochemical, QFRET, recombinant enzyme; 290,000 tested, 1.2% active; inhibition, % at 7.35 µM; AID 1822, 2009; H-Glu-NHMec fluorogenic cleavage; M18 aspartyl aminopeptidase (Plasmodium falciparum 3D7);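 active = inhibition above the campaign mean inhibition over all tested compounds plus 3 SD, cut at about 28% in these data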;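 note: 0% = plate median of test compound wells and 100% = 2 mM ZnCl2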
APOBEC3A inh: APOBEC3A ssDNA deaminase inhibitors, primary screen, selectivity assay for APOBEC3G inhibitor project, biochemical, FAM/TAMRA oligo cleavage fluorescence; recombinant A3A, FAM/TAMRA ssDNA deamination fluorescence; inhibition, % at 20 µM; 330,000 tested, 0.41% active; AID 493011, 2011;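 active = at least 40% inhibition at 20 µM here, with at most 30% in a related deaminase screen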;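 note: plate controls were A3A with DMSO for no effect and wells lacking A3A enzyme for full effect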
Target sequence (P31941 whole entry, looked up): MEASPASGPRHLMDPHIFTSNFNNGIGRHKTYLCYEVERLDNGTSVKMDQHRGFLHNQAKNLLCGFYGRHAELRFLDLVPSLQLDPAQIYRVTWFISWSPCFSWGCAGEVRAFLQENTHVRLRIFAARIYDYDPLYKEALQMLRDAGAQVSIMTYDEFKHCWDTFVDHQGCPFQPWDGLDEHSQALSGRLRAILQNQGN
A3G deaminase: APOBEC3G DNA deaminase inhibitors, primary screen, biochemical, fluorescence, single-stranded DNA substrate, uHTS; DNA dC->dU-editing enzyme APOBEC-3G (Homo sapiens), Q9HC16; inhibition, % at 20 µM; 330,000 tested, 0.28% active; recombinant A3G, ssDNA deamination FAM/TAMRA fluorescence; AID 493012, 2011;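 active = inhibition of at least 40% at 20 µM, with no more than 30% in the related APOBEC3A deaminase screen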;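 note: plate controls were DMSO wells with A3G for no effect and wells lacking A3G enzyme for full effect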
NRP1-CendR mod: modulators of CendR peptide binding to NRP-1, primary screen, biochemical, fluorescence polarization, uHTS. Neuropilin-1 (Homo sapiens), O14786. FAM-RPARPAR peptide binding to NRP-1. inhibition, % at 25 µM. 360,000 tested, 0.85% active;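 active = inhibition or corrected inhibition above about 18%, plus a signal ratio from 0.5 to 1.5, limit read from the data, passing the limit was not always enough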
ALR H2O2 inh: inhibitors of human ALR sulfhydryl oxidase, primary screen, biochemical, H2O2 detection, HRP-luminol luminescence, single point; FAD-linked sulfhydryl oxidase ALR (Homo sapiens), P55789; purified ALR, DTT oxidation; inhibition, % (concentration not given with the values); 290,000 tested, 3.8% active;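 active = mean replicate inhibition above about 79%, with every replicate also reaching it, limit read from the data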
Target sequence (P55789 whole entry, looked up): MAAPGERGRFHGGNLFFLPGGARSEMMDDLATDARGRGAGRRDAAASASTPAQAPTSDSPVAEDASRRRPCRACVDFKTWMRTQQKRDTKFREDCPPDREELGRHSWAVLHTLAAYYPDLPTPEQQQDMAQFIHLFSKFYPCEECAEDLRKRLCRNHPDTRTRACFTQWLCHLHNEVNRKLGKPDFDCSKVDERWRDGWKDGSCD
CR mimetic SO: reduction of superoxide in aged yeast, primary screen, HTS. superoxide response (% of plate mean), % at 10 µM. S. cerevisiae aged cells, superoxide DHE fluorescence; hits give low values. 330,000 tested, 0.18% active;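 active = superoxide response under a set limit, about three screen SD below normal, cut at about 65% in these data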;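 note: yeast aged for seven days with compound at 30 °C before DHE staining; 100% = average MFI of all compound-treated wells on the plate with controls excluded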
PfM18AAP inh-2: PfM18AAP inhibitors, malaria aminopeptidase, confirmation, biochemical, QFRET, recombinant enzyme, triplicate | shares compounds with PfM18AAP inh-1 | H-Glu-NHMec fluorogenic cleavage | inhibition, % at 7.35 µM | 2,400 tested, 28% active | AID 2170, 2009;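 active = mean inhibition over replicate wells above the hit cutoff set for the earlier primary screen, cut at about 29% in these data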;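 note: 0% = median of test compound wells and 100% = 2 mM ZnCl2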
CTSL1 counter: cathepsin L1 inhibitors, retest, confirmation, counter-screen for PFM18AAP inhibitor project, biochemical, QFRET, triplicate; shares compounds with PfM18AAP inh-1; purified cathepsin L1, Z-Leu-Arg-MCA fluorescence; inhibition, % at 5.96 µM; 2,400 tested, under 10 active; AID 2178, 2009;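 active = average inhibition across replicates above the hit cutoff set in the earlier primary screen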;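 note: 0% = median of test compound wells and 100% = Z-Phe-Ala-diazomethylketone 1 µM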
Target sequence (P07711 whole entry, looked up): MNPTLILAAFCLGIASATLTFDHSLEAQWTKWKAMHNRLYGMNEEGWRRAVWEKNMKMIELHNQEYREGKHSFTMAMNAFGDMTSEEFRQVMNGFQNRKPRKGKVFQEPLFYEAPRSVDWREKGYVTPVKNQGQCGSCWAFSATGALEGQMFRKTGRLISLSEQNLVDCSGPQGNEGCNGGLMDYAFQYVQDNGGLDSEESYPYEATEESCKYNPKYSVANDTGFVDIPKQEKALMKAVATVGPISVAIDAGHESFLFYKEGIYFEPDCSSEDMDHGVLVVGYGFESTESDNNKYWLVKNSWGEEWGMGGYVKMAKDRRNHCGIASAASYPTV
An asterisk follows results filed as active; nt = no result given. Most compounds without a hit are left out; they make up all but 5.2% or so of the library.

SMILES | PfM18AAP inh-1 | APOBEC3A inh | A3G deaminase | NRP1-CendR mod | ALR H2O2 inh | CR mimetic SO | PfM18AAP inh-2 | CTSL1 counter
COc1ccccc1OC(=O)CCc1nc2ccccc2s1 | 37.6* | -5.5 | -11.0 | 10.0 | -4.5 | 125.1 | -8.7 | -1.4
NC(=O)C1CCN(c2nc(-c3ccc(Br)cc3)cs2)CC1 | 6.3 | -2.9 | -4.4 | 2.6 | nt | 101.4 | nt | nt
O=C(Nc1ccccc1Cl)c1cc2ccccc2o/c1=N\O | 36.9* | 1.9 | -2.6 | 5.1 | 0.7 | 107.5 | 18.6 | 1.0
CCNC(=O)c1c(O)c2ccccc2[nH]c1=O | -3.7 | 1.6 | 0.0 | 1.1 | -5.3 | 79.4 | nt | nt
CCN(CC)c1ccc(N=Cc2ccc(N(CC)CC)cc2O)cc1 | 42.5* | -0.8 | -3.1 | -216.6 | 18.4 | 96.0 | -22.0 | -1.9
O=C(NCc1n[nH]c(=S)n1-c1ccc(Br)cc1)c1cccs1 | 34.1* | 10.1 | 25.8 | 7.7 | 46.2 | 85.9 | -11.6 | -8.4
O=C(COC(=O)c1ccccc1)Nc1ccccc1Br | 1.9 | -2.6 | -5.5 | 2.9 | -1.8 | 105.2 | nt | nt
CN(C)c1ncnc2c1ncn2C1CCCCO1 (stereo not drawn) | nt | nt | nt | 4.1 | nt | nt | nt | nt
CCN(C(=O)COC(=O)c1ccc(C)c(S(=O)(=O)N2CCCCC2)c1)C1CCS(=O)(=O)C1 (stereo not drawn) | nt | -1.8 | -8.7 | 1.6 | -3.3 | 89.1 | nt | nt
NC(=S)NNC(=S)Nc1ccccc1 | 42.1* | -2.0 | 23.7 | 39.4* | 97.4* | 89.5 | 2.1 | -2.2
Cc1[nH][nH]c(=O)c1C(c1ccc(N(C)C)c(Br)c1)c1c(C)[nH][nH]c1=O | 35.7* | -6.9 | -3.3 | -6.0 | 16.6 | 108.2 | 16.9 | 5.0
Cc1cccc(C)c1NC(=O)CSCC(=O)c1ccc(O)c(O)c1 | 48.4* | -2.2 | -5.2 | -40.3 | 99.2* | 98.6 | -1.3 | 5.4
CCOC(=O)Cc1csc(NC(=O)CSc2nnc(-c3ccc(C)cc3)o2)n1 | 32.4* | -0.8 | -0.9 | -8.7 | -13.9 | 102.9 | -54.7 | -3.3
C=CCn1c(-c2cc3cccc(OC)c3o2)n[nH]c1=S | 33.1* | -9.6 | 38.9 | -7.2 | 29.4 | 92.0 | -10.4 | 1.1
O=S(=O)(c1ccc(S(=O)(=O)N2CCCC2)cc1)N1CCCCC1 | -8.3 | -0.9 | -10.5 | nt | -10.8 | 108.5 | nt | nt
S=c1[nH]nc(Cn2nnc3ccccc32)n1-c1ccccc1 | 42.5* | -5.1 | 5.7 | -5.2 | 54.2 | 99.7 | -0.5 | 0.1
c1ccc(C(CN2CCOCC2)c2ccccc2)cc1 | -0.8 | 0.0 | -4.5 | 2.2 | -4.2 | 121.0 | nt | nt
CCNc1nc(NCC)nc(N/N=C/c2ccc(O)c(O)c2)n1 | 46.8* | -2.3 | -10.8 | 12.1 | 98.7* | 90.5 | 33.0* | -0.1
COc1ccc(C(=O)OCC(=O)Nc2nnc(-c3ccccc3)o2)cc1 | 42.3* | -0.5 | -1.9 | -4.1 | 4.7 | 92.8 | -20.7 | -8.9
CC(C)[C@H](NC(=O)c1nn(Cc2ccccc2)c(=O)c2ccccc12)C(=O)O | 36.1* | 1.0 | -11.5 | 7.3 | -1.8 | 89.0 | -40.9 | 2.3
Cc1ncsc1CCC(=O)N1CCCC(Nc2ccc(F)c(F)c2)C1 (stereo not drawn) | 3.2 | 2.9 | -4.8 | 7.1 | 35.2 | 105.0 | nt | nt
CC(C)=C(c1ccc(Cl)cc1)c1c(N)ncnc1N | nt | nt | nt | -1.4 | nt | nt | nt | nt
Cc1oc2c(O)c(O)ccc2c(=O)c1-c1cnn(-c2ccccc2)c1 | 31.7* | 3.3 | -1.4 | -84.2 | 99.7* | 106.9 | 26.8 | -1.6
CC(C)(C)C1CCc2c(sc(NC(=O)CSc3ncn[nH]3)c2C#N)C1 (stereo not drawn) | 34.1* | 0.1 | -3.7 | -25.7 | -1.1 | 102.2 | -16.9 | 1.4
COc1ccc(C(=O)COC(=O)/C=C/c2ccccc2)cc1 | -4.2 | 0.6 | -3.3 | 3.8 | -1.1 | 117.1 | nt | nt
SMILES | PfM18AAP inh-1 | APOBEC3A inh | A3G deaminase | NRP1-CendR mod | ALR H2O2 inh | CR mimetic SO | PfM18AAP inh-2 | CTSL1 counter
Cc1cc(Nc2cccc(C(F)(F)F)c2)n2nc(C)nc2n1 | -16.6 | -5.3 | -6.1 | 14.1 | nt | 99.3 | nt | nt
Cc1ccc(NC(=O)c2ccc3c(c2)OCCO3)cc1C | -5.8 | -2.6 | -7.7 | 0.6 | nt | 103.9 | nt | nt
CCN(CC)CCn1c2c(c(SCC(=O)Nc3ccc(C)c(F)c3)nc1=O)CCC2 | nt | 2.2 | -0.4 | -6.7 | -403.9 | 109.1 | nt | nt
CCCCNC(=S)NNC(=O)c1c(Cl)c(C)nn1C | -0.8 | -4.9 | -9.0 | -6.3 | 66.6 | 94.5 | nt | nt
Nc1nncn1C(=O)CCc1ccccc1 | 71.7* | -1.0 | -4.5 | 9.3 | nt | 95.0 | 49.1* | -2.7
O=C1/C(=C/c2ccncc2)SC(=S)N1Nc1ccccc1 | 32.2* | 1.4 | -6.2 | -16.8 | 98.8* | 89.5 | 9.7 | -6.5
CC(=O)Nc1ccc(N(C(=O)c2ccco2)C(C(=O)NC2CCCC2)c2ccc(N(C)C)cc2)cc1 (stereo not drawn) | 3.8 | -3.6 | -9.0 | 4.0 | 14.3 | 91.0 | nt | nt
O=C(Nc1ccccc1)Nn1cnnc1 | 56.4* | nt | nt | -1.1 | -12.6 | 95.2 | 40.0* | -3.2
Fc1ccccc1Cn1c2[n+](c3ccc(C(F)(F)F)cc31)CCCCC2 | -0.3 | 37.9 | 17.7 | -1.4 | nt | 111.8 | nt | nt
COc1ccccc1N1C(=O)C=C(Sc2nc(C)cc(C)n2)C1=O | 35.4* | -5.3 | -1.0 | -1.4 | 27.9 | 101.4 | -321.5 | -1.5
COc1ccc(C2=CC(=O)C=CC2=O)cc1 | 56.4* | nt | nt | nt | nt | nt | 61.8* | -3.1
CCc1ccc(OCC(=O)NC(=S)Nc2ccc(F)cc2)c(Br)c1 | -10.4 | 1.7 | -0.5 | 0.4 | -1.4 | 111.5 | nt | nt
O=C(O)CC1CCC(=C(Cl)Cl)C1 (stereo not drawn) | 64.2* | 1.8 | -3.1 | 6.7 | 4.5 | 90.7 | -24.8 | 2.8
CCn1c(CNC(=O)COC)nc2ccccc21 | -2.1 | -3.2 | -6.5 | -3.5 | -14.6 | 86.1 | nt | nt
Cc1ccc(/C=N/Nc2nc(Cl)c(Cl)cc2Cl)s1 | 46.0* | 4.6 | -2.5 | -7.4 | -1.4 | 84.7 | -42.3 | -0.9
CC(=O)Nc1cc(Br)ccc1O | 2.6 | -2.5 | -13.3 | 0.4 | 5.5 | 96.2 | nt | nt

Bioassay records from PubChem.
